Source: PubChem BioAssay (EPA / NIEHS)
“And” between values parts separate entries of the source, which are not always exact repeats. Equal entries are not always repeated. Records with an inconclusive call do not appear. Where a structure was tested more than once in an assay, its records may differ in their call. The source made the active and inactive calls. Rule for the calls, unless noted: active = hit-call score of the fitted dose curve at least 0.9, where 1 is the maximum; inactive = score below 0.9.

Assay: CCTE_Shafer_MEA_dev_network_spike_duration_std: CCTE's Neural Network Formation Assay for Standard Deviation of Network Spike Duration, Shafer Lab (AID 2284052);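 note: area under curve of spike duration SD across recording days 5 to 12; hits are decreases in network spike duration SD versus DMSO vehicle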
Summary of the method: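 Primary rat cortical neurons on PEI-coated 16-electrode MEA wells, exposed from plating day 0 through day 12 with compound renewed at DIV 5 and 9. Network spike duration SD recorded on days 5, 7, 9, 12, collapsed as trapezoidal AUC; loss-of-signal fit versus DMSO.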

| Structure (SMILES) | AC50 | outcome |
| --- | --- | --- |
| O=C(Nc1ccccc1-c1ccc(Cl)cc1)c1cccnc1Cl | 1.14 µM (active) | inactive |
| CCOP(=O)(OCC)Oc1nc(Cl)c(Cl)cc1Cl | 2.98 µM (active) | inactive |
| CCOC(=O)C(C)OC(=O)c1cc(Oc2ccc(C(F)(F)F)cc2Cl)ccc1[N+](=O)[O-] (centres undefined) |  | inactive |
| CC(C)=CC1C(C(=O)OCc2coc(Cc3ccccc3)c2)C1(C)C (centres undefined) |  | inactive |
| COP(=S)(OC)Oc1ccc([N+](=O)[O-])c(C)c1 |  | inactive |
| C=C(C)CN(CC)c1c([N+](=O)[O-])cc(C(F)(F)F)cc1[N+](=O)[O-] | 13.1 µM (active) |  |
| COP(=S)(OC)SCn1nnc2ccccc2c1=O |  | inactive |
| CCSC(=O)N1CCCCCC1 |  | inactive |
| CC1(C)C(C=C(Cl)Cl)C1C(=O)OC(C#N)c1cccc(Oc2ccccc2)c1 (centres undefined) | 2.2 µM (active) | inactive |
| CS(=O)(=O)c1cc(C(F)(F)F)ccc1C(=O)c1cnoc1C1CC1 |  | inactive |

Assay: CCTE_Shafer_MEA_dev_per_network_spike_spike_number_mean: CCTE's Neural Network Formation Assay for Mean Number of Spikes in a Network Spike, Shafer Lab (AID 2284053);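 for AC50: fitted as decrease in spikes per network spike relative to DMSO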
Summary of the method: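 Primary rat cortical neurons on 48-well, 16-electrode MEA plates were exposed from plating to DIV 12, with dosing renewed on DIV 5 and 9. Spikes per network spike (0.05 s peak window) were recorded on DIV 5, 7, 9 and 12 and collapsed as trapezoidal AUC versus DMSO.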

| Structure (SMILES) | AC50 | outcome |
| --- | --- | --- |
| O=C(Nc1ccccc1-c1ccc(Cl)cc1)c1cccnc1Cl | 1.13 µM (active) | inactive |
| CCOP(=O)(OCC)Oc1nc(Cl)c(Cl)cc1Cl | 3.09 µM (active) and 15 µM (active) | inactive |
| CCOC(=O)C(C)OC(=O)c1cc(Oc2ccc(C(F)(F)F)cc2Cl)ccc1[N+](=O)[O-] (centres undefined) |  | inactive |
| CC(C)=CC1C(C(=O)OCc2coc(Cc3ccccc3)c2)C1(C)C (centres undefined) |  | inactive |
| COP(=S)(OC)Oc1ccc([N+](=O)[O-])c(C)c1 |  | inactive |
| C=C(C)CN(CC)c1c([N+](=O)[O-])cc(C(F)(F)F)cc1[N+](=O)[O-] | 14.1 µM (active) |  |
| COP(=S)(OC)SCn1nnc2ccccc2c1=O | 24.9 µM (active) |  |
| CCSC(=O)N1CCCCCC1 |  | inactive |
| CC1(C)C(C=C(Cl)Cl)C1C(=O)OC(C#N)c1cccc(Oc2ccccc2)c1 (centres undefined) | 6.97 µM (active) | inactive |
| CS(=O)(=O)c1cc(C(F)(F)F)ccc1C(=O)c1cnoc1C1CC1 |  | inactive |

Assay: CCTE_Shafer_MEA_dev_per_network_spike_spike_percent: CCTE's Neural Network Formation Assay for Percent of Spikes in a Network Spike, Shafer Lab (AID 2284054)
Summary of the method: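 Primary rat cortical neurons on 16-electrode MEA wells (PEI-coated, laminin at plating), exposed from day 0 with renewal at DIV 5 and 9; spikes within 0.05 s of network-spike peaks over total spikes, AUC across days 5, 7, 9, 12.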

| Structure (SMILES) | outcome | AC50 |
| --- | --- | --- |
| O=C(Nc1ccccc1-c1ccc(Cl)cc1)c1cccnc1Cl | inactive |  |
| CCOP(=O)(OCC)Oc1nc(Cl)c(Cl)cc1Cl | inactive | 7.07 µM (active) |
| CCOC(=O)C(C)OC(=O)c1cc(Oc2ccc(C(F)(F)F)cc2Cl)ccc1[N+](=O)[O-] (centres undefined) | inactive |  |
| CC(C)=CC1C(C(=O)OCc2coc(Cc3ccccc3)c2)C1(C)C (centres undefined) | inactive |  |
| COP(=S)(OC)Oc1ccc([N+](=O)[O-])c(C)c1 | inactive |  |
| C=C(C)CN(CC)c1c([N+](=O)[O-])cc(C(F)(F)F)cc1[N+](=O)[O-] |  | 23.2 µM (active) |
| COP(=S)(OC)SCn1nnc2ccccc2c1=O |  | 4.18 µM (active) |
| CCSC(=O)N1CCCCCC1 | inactive |  |
| CC1(C)C(C=C(Cl)Cl)C1C(=O)OC(C#N)c1cccc(Oc2ccccc2)c1 (centres undefined) | inactive | 8.41 µM (active) |
| CS(=O)(=O)c1cc(C(F)(F)F)ccc1C(=O)c1cnoc1C1CC1 | inactive |  |

Assay: CCTE_Shafer_MEA_dev_LDH: CCTE's Lactate Dehydrogenase Assay for Cytotoxicity in the Neural Network Formation Assay, Shafer Lab (AID 2284068; active = hit-call score of the fitted dose curve at least 0.9, where 1 is the maximum;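 note: exposure for twelve days from plating with re-dosing on DIV 5 and 9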)
Summary of the method: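 Primary rat cortical neurons were plated on PEI/laminin MEA plates and exposed from day 0 for twelve days, with compound renewed at DIV 5 and 9. Cytotoxicity was determined by spectrophotometric LDH assay relative to DMSO.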

| Structure (SMILES) | AC50 | outcome |
| --- | --- | --- |
| O=C(Nc1ccccc1-c1ccc(Cl)cc1)c1cccnc1Cl | 50 µM (active) | inactive |
| CCOP(=O)(OCC)Oc1nc(Cl)c(Cl)cc1Cl | 610 nM (active) and 413 nM (active) | inactive |
| CCOC(=O)C(C)OC(=O)c1cc(Oc2ccc(C(F)(F)F)cc2Cl)ccc1[N+](=O)[O-] (centres undefined) |  | inactive |
| CC(C)=CC1C(C(=O)OCc2coc(Cc3ccccc3)c2)C1(C)C (centres undefined) | 14.1 µM (active) |  |
| COP(=S)(OC)Oc1ccc([N+](=O)[O-])c(C)c1 |  | inactive |
| C=C(C)CN(CC)c1c([N+](=O)[O-])cc(C(F)(F)F)cc1[N+](=O)[O-] | 14.5 µM (active) |  |
| COP(=S)(OC)SCn1nnc2ccccc2c1=O | 22.7 µM (active) |  |
| CCSC(=O)N1CCCCCC1 |  | inactive |
| CC1(C)C(C=C(Cl)Cl)C1C(=O)OC(C#N)c1cccc(Oc2ccccc2)c1 (centres undefined) |  | inactive |
